Sampled rows, rich in hits. Any-hit rate of the full collection: about 4.2%.
DAX1 StAR inh – DAX1 (NR0B1) inhibitors on StAR promoter, primary screen, cell-based, luminescence, SF-1 (NR5A1), full-length DAX-1; AID 652010, 2013; 1.1% of 370,000 active; inhibition, % at 6.8 µM; HEK293T StAR-luciferase reporter, SF-1/DAX-1 repression relief;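 active = inhibition above the mean over all tested compounds plus 3 SD, cut at about 3.6% in these data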;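 also: 0% = DAX-1 cells with DMSO and 100% = cells lacking DAX-1 with DMSO; higher inhibition means more luminescence from relief of DAX-1 repression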
Wnt act – Wnt/beta-catenin pathway activators, primary screen, cell-based, plate reader, single point | Wnt/beta-catenin reporter cell assay, activator | activation, % at 9.35 µM | 1.2% of 300,000 active | AID 743398, 2014; in the data active = activation above about 30%, passing the limit was not always enough; inconclusive = no clear call, values can overlap the other calls;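 also: 0% = neutral control wells and 100% = positive control wells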
hgDAF-12 ag – H. glycines DAF-12 receptor agonists, primary screen, cell-based, luminescence, HEK293, GAL4 fusion, UAS-luciferase | AID 687014, 2013 | 1.8% of 370,000 active | Nuclear hormone receptor DAF-12 (Heterodera glycines), GAL4 fusion | HEK293 GAL4-hgDAF12 UAS-luciferase reporter, agonist luminescence; normalized to butyrate control | activation, % at 6.8 µM;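 active = activation above a cutoff set at the mean of all screened compounds plus 3 SD, cut at about 10% in these data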;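 also: 0% = DMSO wells and 100% = sodium butyrate wells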
esBAF inh – Bmi1 luciferase reporter increase in mESCs, primary screen, esBAF inhibitor project, mouse ES cells, Bmi1 luciferase knock-in, single point. 24 h; 100% = twice the neutral-well signal. reporter increase, % at 12.5 µM. 2% of 350,000 active. AID 602393, 2012; in the data active = activation above about 40%; inconclusive = no clear call, values can overlap the other calls;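 also: 0% = median of the plate's neutral control wells and 100% = double that signal; a rise in the Bmi1 reporter signal indicates esBAF inhibition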
hcDAF-12 act – H. contortus DAF-12 nuclear receptor activators, primary screen, cell-based, luminescence, HEK293, lit1-tk-luc reporter; HEK293 hcDAF-12 lit1-tk-luc reporter; 0% DMSO, 100% Δ7-dafachronic acid; activation, % at 6.8 µM; 1.4% of 370,000 active; AID 652067, 2013;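 active = activation above the mean of all tested compounds plus 3 SD, cut at about 5.5% in these data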;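 also: 100% = response to 3 µM Δ7-dafachronic acid high control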
ssDAF-12 act – S. stercoralis DAF-12 nuclear receptor activators, primary screen, cell-based, luminescence, HEK293, GRIP1 co-expression, lit1-tk-luc; activation, % at 6.8 µM; HEK293 ssDAF-12/GRIP1 lit1-tk-luc reporter; % of 3 µM dafachronic acid response; Nuclear hormone receptor DAF-12 (Strongyloides stercoralis); 1% of 370,000 active;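 active = activation above the mean over all tested compounds plus 3 SD, cut at about 0.9% in these data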;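 also: 0% = DMSO-only wells and 100% = 3 µM delta7-dafachronic acid wells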
* = called active by the depositor; ? = inconclusive; . = no result given; ! = not active in a repeat.

SMILES	DAX1 StAR inh	Wnt act	hgDAF-12 ag	esBAF inh	hcDAF-12 act	ssDAF-12 act
O=C(NNC1=C(C(=O)C(F)(F)F)CCC1)c1ccccc1Cl	1.6	.	9.3	-5.5	0.1	-0.9
O=C(Nc1nc2cc3c(cc2s1)OCO3)C1CC1	0.1	0.1	3.2	.	-0.8	-1.8
C[C@@H]1CN([C@@H](C)CO)C(=O)c2cc(-c3ccc(F)cc3)cnc2O[C@@H]1CN(C)C(=O)Nc1ccc(F)cc1	.	.	.	0.9	.	.
CC(C)(C)OC(=O)C[C@@H]1C/C=C\C[C@@H](CC(=O)N[C@H](CO)Cc2ccccc2)C(=O)N2CCC[C@@H]2COC1=O	0.0	55.6*	-2.3	1.8	-1.4	-1.4
Cc1ccc(NCc2ccc(O)c3ncccc23)cc1	-0.1	-5.5	0.6	.	0.1	0.2
Cc1ccc(Nc2cc(C)nc(-c3ccccc3O)n2)cc1	-0.3	42.4*	12.5*	52.6*	0.4	-0.7
O=C(Nc1cccc2cccnc12)c1cccc([N+](=O)[O-])c1	-0.4	0.1	4.0	29.4	0.1	-0.9
CN(C)c1ccc(C#Cc2ccc3cc(CCCO)oc(=O)c3c2)cc1	1.9	?	4.2	57.2*	5.4	0.0
COc1ccc(-n2c(O)c(C=Nc3ccccc3)c3ccccc3c2=O)cc1	0.2	-6.7	1.3	3.3	-0.2	-1.7
COc1cccc(-c2cnc(C(O)c3ccc(F)cc3)[nH]2)c1 (configuration not stated)	1.2	1.6	6.8	55.9*	2.1	-0.4
COc1ccc(NC(=O)N(C)C[C@H]2Oc3ccc(NS(=O)(=O)c4ccc(OC)cc4)cc3C(=O)N([C@@H](C)CO)C[C@@H]2C)cc1	.	.	.	-4.6	.	.
CC(=O)N(C)C[C@H]1Oc2cc(-c3ccncc3)ccc2S(=O)(=O)N([C@H](C)CO)C[C@H]1C	.	.	.	-40.6	.	.
Cc1nc2ncccn2c1-c1csc(Nc2ccccc2)n1	-0.6	-0.5	3.0	.	-2.0	-2.1
CC(=O)N(C)C[C@H]1Oc2cc(C#Cc3cccnc3)ccc2S(=O)(=O)N([C@@H](C)CO)C[C@@H]1C	.	.	.	1.0	.	.
Cc1ccc(-c2cc(NC(=O)CCl)n(-c3ccccc3)n2)cc1	-1.6	-5.9	-3.4	2.1	-1.1	-1.3
COc1ccc(S(=O)(=O)Nc2ccc3c(c2)[C@H]2C[C@@H](CC(=O)O)O[C@H](CO)[C@H]2O3)cc1	.	.	.	4.0	.	.
O=C(COc1ccccc1Cl)Nc1ccccc1C(=O)N1CCCCC1	2.8	-0.5	6.8	60.8*	-0.6	-0.7
COc1cc(OC)cc(C(=O)NCC(=O)Nc2ccc(C)c(Cl)c2)c1	-0.3	45.7*	1.9	0.0	-1.4	-1.3
O=C(CC1CCCC1)Nc1nc2ccccc2[nH]1	2.8	39.7*	6.9	62.3*	2.0	-0.3
O=[N+]([O-])c1ccc(S(=O)(=O)NCC2COc3ccccc3O2)cc1 (configuration not stated)	0.9	0.4	-0.1	-8.4	2.8	-0.4
CC(=O)Nc1cccc(NC(=O)Cc2cccs2)c1	0.2	-0.7	-0.2	0.1	0.1	-0.8
O=C(Nc1ccccc1F)Nc1ccccc1F	0.7	54.5*	9.9	56.0*	1.4	-0.9
O=[N+]([O-])c1cccc(COc2cccc(CO)c2)c1	1.5	-0.8	8.6	24.5	0.2	-0.7
Clc1ccc(-c2csc(Nc3ccccc3)[n+]2Cc2ccco2)c(Cl)c1	0.4	42.8*	7.4	.	2.4	0.0
CN1CCN(c2ccc(NC(=O)c3ccccc3Br)cc2)CC1	1.1	.	5.6	.	4.5	-0.7
SMILES	DAX1 StAR inh	Wnt act	hgDAF-12 ag	esBAF inh	hcDAF-12 act	ssDAF-12 act
CC(=O)Nc1ccc(NC(=O)C(C)OC(=O)/C(C#N)=C/c2ccc(N(C)C)cc2)cc1 (configuration not stated)	2.1	19.5	8.3	66.0*	1.2	-0.4
COCCNC(=O)C[C@H]1CC[C@@H]2[C@H](COC[C@H](O)CN2C(=O)Nc2ccccc2OC)O1	.	.	.	-0.3	.	.
Cc1cc(/C=N\NC(=O)c2cccs2)c(C)n1-c1ccc2ncccc2c1	0.8	1.5	8.0	72.4*	1.4	-0.3
Cc1cc(C)cc(C(=O)Nc2nc3ccccc3[nH]2)c1	0.5	14.1	7.0	80.0*	1.2	-0.7
O=C(O)CCc1ccc(-c2ccc(Br)cc2)n1-c1cccc(O)c1	0.1	17.3	-0.8	72.6*	0.6	-0.6
C[C@@H]1CN([C@H](C)CO)S(=O)(=O)c2ccc(-c3ccc(C#N)cc3)cc2O[C@@H]1CN(C)Cc1ccccn1	.	.	.	-1.4	.	.
C[C@H](CO)N1C[C@H](C)[C@@H](CN(C)Cc2ccc(Cl)c(Cl)c2)Oc2c(NC(=O)c3ccc(-c4nccs4)cc3)cccc2C1=O	.	.	.	2.7	.	.
O=C(COC(=O)c1ccc(F)c(S(=O)(=O)N2CCCCC2)c1)NCc1ccc(F)cc1	0.7	40.4*	1.3	-2.3	-0.5	-1.4
O=C(Nc1cccc2ccccc12)ON=C1CCCCC1	-0.3	-3.5	-1.3	2.7	2.3	1.0*
CNc1nc(C)c(C(=O)OCc2ccccc2)s1	1.1	14.4	6.8	75.2*	0.9	-0.8
COc1ccc(-c2csc(Nc3ncccn3)n2)cc1C	0.5	38.3*	5.5	?	-0.1	-1.2
Cc1cc(C)nc(/N=C(\N)N2CCc3ccccc32)n1	1.4	3.6	11.1*	-7.0	1.2	-1.0
Cc1cccc2c(=O)c(C(=O)NCCc3ccccc3)c[nH]c12	0.0	5.4	-0.2	52.3*	0.4	-1.2
CCc1ccc(C(O)c2ncc(-c3cccc(F)c3)[nH]2)cc1 (configuration not stated)	-0.2	-2.2	3.9	87.0*	0.6	-0.3
C[C@@H]1CN([C@H](C)CO)S(=O)(=O)c2ccc(C3=CCCCC3)cc2O[C@H]1CN(C)C(=O)C1CCCCC1	.	.	.	-1.5	.	.
COc1ccc(C(=O)Nc2cnc(NC(=O)c3cccs3)cc2C)cc1	0.9	6.1	7.0	46.9*	1.4	-0.9
Cc1cc2c(cc1C)C(=O)CCC2	0.1	0.9	0.0	-0.8	-2.1	-0.5
O=C(O)C[C@@H]1C[C@H]2c3cc(NS(=O)(=O)c4ccccc4)ccc3O[C@H]2[C@H](CO)O1	.	.	.	0.1	.	.
COc1cccc(-c2ncc3ccccc3c2COC(=O)N2CCCCC2)c1	-0.3	-5.8	-0.2	2.3	-1.1	-1.5
CCOC(=O)c1sc(NC(=O)Nc2ccc(Cl)cc2)nc1C	0.5	39.3*	3.2	61.3*	1.7	-0.5
C[C@H](O)C#Cc1ccc2c(c1)O[C@@H](CN(C)C(=O)C1CCC1)[C@H](C)CN([C@@H](C)CO)S2(=O)=O	.	.	.	1.7	.	.
